Measured values taken from PubChem BioAssay AID1159580 (chemical genetic matrix, 2015).
Screen size: about 5,500 compounds; about 2,000 (36%) were called active. Inconclusive results (about 18%) are left out. No stated cut-off is given here; in the data, active means normalized growth mostly below about 0.91 (no sharp cut-off); inconclusive means no clear call, values can overlap the other calls; inactive means mostly above about 0.92. Some of the results follow.

Test: chemical genetic growth profiling, strain panel (AID 1159580);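 further: tested at 20 µM; growth read once vehicle control cultures reached saturation at 30 °C; 1 = growth at the plate median or of vehicle wells; lower values mean less growth of the strain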
Details: S. cerevisiae deletion strains, growth OD

Measured: normalized growth

COc1ccc([C@@H]2Sc3ccccc3N(CCN(C)C)C(=O)[C@@H]2OC(C)=O)cc1
inactive: locus YAL013W, strain DEP1, active compounds read low 0.989 | locus YAL040C, strain CLN3, active compounds read low 1.01 | locus YCL061C, strain MRC1 (second series), active compounds read low 0.988 | locus YDR150W, strain NUM1, active compounds read low 1.01 | locus YDR363W, strain ESC2, active compounds read low 0.951 | locus YER002W, strain NOP16, active compounds read low 1.02 | locus YGR078C, strain PAC10, active compounds read low 0.961 | locus YGR229C, strain SMI1, active compounds read low 0.971 | locus YJR075W, strain HOC1, active compounds read low 1 | locus YMR263W, strain SAP30, active compounds read low 0.993 | locus YMR307W, strain GAS1, active compounds read low 1 | locus YNL153C, strain GIM3, active compounds read low 1.01 | locus YNL175C, strain NOP13, active compounds read low 0.99 | locus YNL197C, strain WHI3, active compounds read low 1.1 | locus YNL224C, strain SQS1, active compounds read low 1.02 | locus YNL322C, strain KRE1, active compounds read low 0.967 | locus YOR083W, strain WHI5 (second series), active compounds read low 1.03 | locus YPL055C, strain LGE1, active compounds read low 0.955 | locus YPL241C, strain CIN2, active compounds read low 0.988
